Where “and” joins values, the source holds several entries; their conditions need not be identical. Equal entries are not always repeated. Results filed as inconclusive are left out. For some assays here: Measured potencies and affinities stand elsewhere. Calls of active or inactive are those of the source. Unless noted, the rule behind the calls is not given here.
Key:
[1] = test system: Aerobactin synthetase IucA (Klebsiella pneumoniae); assay: IucA aerobactin synthetase inhibitors, biochemical, Tocris library, absorbance (AID 1345561); details: purified IucA enzyme assay, absorbance (OD) read-out; stronger effect = lower value;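 tested at 8 µM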;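 note: 100% = enzyme without compound and 0% = no enzyme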
[2] = growth inhibition of DIPG glioma cells, dose response, cell-based, SU-DIPG-XVII, MIPE5.0, CellTiter-Glo, qHTS (AID 1347060; cut-off not given, nearly all actives have AC50 up to about 26 µM;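 for AC50: cells exposed to compound for 48 hours before viability readout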); details: SU-DIPG-XVII viability, CellTiter-Glo ATP luminescence
[3] = growth inhibition of DIPG glioma cells, dose response, cell-based, JHH-DIPG-1, MIPE4.0, CellTiter-Glo, qHTS (AID 1347062; cut-off not given, nearly all actives have AC50 up to about 27 µM); details: JHH-DIPG-1 viability, CellTiter-Glo ATP luminescence
[4] = growth inhibition of DIPG glioma cells, dose response, cell-based, SU-DIPG-IV, MIPE4.0, CellTiter-Glo, qHTS (AID 1347063; cut-off not given, nearly all actives have AC50 up to about 30 µM;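 note: compound exposure lasted 48 hours before the viability readout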); details: SU-DIPG-IV viability, CellTiter-Glo ATP luminescence
[5] = growth inhibition of DIPG glioma cells, dose response, cell-based, SU-DIPG-XIII, MIPE5.0, CellTiter-Glo, qHTS (AID 1347064; cut-off not given, nearly all actives have AC50 up to about 23 µM;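 for AC50: cells exposed to compound for 48 hours before the viability read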); details: SU-DIPG-XIII viability, CellTiter-Glo ATP luminescence
[6] = viability loss in pontine glioma line – cell-based, SU-DIPG-XXV, MIPE5.0, CellTiter-Glo, qHTS, dose response (AID 1347065; cut-off not given, nearly all actives have AC50 up to about 26 µM;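 note: cells exposed to compound for 48 hours before ATP readout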); details: CellTiter-Glo ATP luminescence
[7] = SU-DIPG-VI glioma cell viability, MIPE4.0 library, CellTiter-Glo luminescence, qHTS (AID 1347066; cut-off not given, nearly all actives have AC50 up to about 30 µM;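 note: cells exposed to compound for 48 hours before readout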); details: CellTiter-Glo ATP luminescence
[8] = SU-DIPG-XXV glioma cell viability, MIPE5.0 library, qHTS (AID 1347068; cut-off not given, nearly all actives have IC50 up to about 30 µM;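 for IC50: cells exposed to compound for 48 hours before viability readout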)
[9] = sensitizers of A549 cells to miR-34 induction, primary screen, imaging, A549 dox-inducible miR-34, nuclei and caspase counts (AID 1347080;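 active = compounds whose cell count with miR-34 switched on is under 0.7 times the count with it off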); details: A549 miR-34 inducible, Hoechst nuclei count, 48 h
[10] = modifiers of HSF1 nuclear foci, imaging, Selleck Cancer Library (AID 1347162; in the data active = plate-normalised HSF1 focus index below about 0.46); details: human cells, at 10 µM; SSMD: measured here: HSF1 foci SSMD mean; cell count: measured here: cell number; plate-normalised HSF1 focus index: stronger effect = lower value
[11] = viability rescue of complex I mutant cybrids, primary screen, cell-based, galactose medium, ATP luminescence (AID 1645843;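 active = z-score of at least 1.8 in each of two replicates, scored against plate mean and spread of sample wells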;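 note: positive z means more ATP and so rescue of galactose-driven cybrid death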); details: complex I mutant cybrid cells, 72 h, stronger effect = higher value
[12] = growth inhibition of DIPG glioma cells, dose response, cell-based, SU-DIPG-XIII, MIPE4.0, CellTiter-Glo, qHTS (AID 1347061; cut-off not given, nearly all actives have AC50 up to about 37 µM;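 note: cells exposed to compound for 48 hours before readout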); details: SU-DIPG-XIII viability, CellTiter-Glo ATP luminescence
[13] = JHH-DIPG-1 glioma cell viability, MIPE5.0 library, CellTiter-Glo luminescence, qHTS (AID 1347067; cut-off not given, nearly all actives have AC50 up to about 26 µM;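 note: cells exposed to compound for 48 hours before readout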); details: JHH-DIPG-1 glioma viability, CellTiter-Glo ATP luminescence
[14] = inhibitors of Cryptococcus chitosan production, flow cytometry, Cibacron Brilliant Red staining (AID 1347148); details: Cryptococcus neoformans chitosan, stronger effect = lower value; at 10 µM unless noted;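 note: compound exposure lasted three days at 37 degrees C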
[15] = circadian clock period modulators, cell-based, LOPAC library, luminescence reporter (AID 2774); details: circadian reporter cells, at 7 µM, actives lie on both sides;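 note: values are relative to mean of DMSO wells on each plate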
[16] = test system: Hepatitis C virus NS3 helicase; assay: HCV NS3 helicase inhibitors, primary screen, biochemical, fluorescence polarization, LOPAC1280 library (AID 687035; in the data active = inhibition above about 37%); details: Purified HCV NS3 helicase, Cy5-dT15 ssDNA binding fluorescence polarization; stronger effect = higher value; concentration not given here
[17] = Cy5 fluorescence quenching or enhancement artefacts, artefact control for HCV NS3 helicase inhibitor project, biochemical, LOPAC1280 (AID 687037); details: Cy5-DNA-NS3h complex fluorescence interference counterscreen
[18] = phospholipid biosynthesis inhibitors in animal cells, primary screen, cell-based, LOPAC library, screen 4 (AID 1347384); details: phospholipid biosynthesis inhibition screen, at 10 µM
[19] = test system: Aerobactin synthetase IucA (Klebsiella pneumoniae, hypervirulent); assay: IucA enzyme inhibition, biochemical, LOPAC library, absorbance readout (AID 1346212); details: IucA enzyme assay, absorbance (OD) readout; stronger effect = lower value;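 tested at 8 µM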;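 note: 100% = no compound wells and 0% = no enzyme wells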
[20] = target: ATP-dependent translocase ABCB1 (Homo sapiens) (UniProt P08183); assay: MDR1 (ABCB1) efflux transporter inhibition, cell-based (AID 377; in the data active = fluorescence slope change above about 50%); details: MDR1-expressing cells, fluorescent substrate accumulation slope; stronger effect = higher value; concentration not given here
[21] = polyglutamine-triggered caspase-3 activation inhibitors, cell-based (AID 1583); details: polyglutamine-induced caspase-3 activation, cell assay; stronger effect = higher value;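 tested at 10 µM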
[22] = suppressors of polyQ aggregation in yeast, 75Q-TubU reporter (AID 1593); details: Yeast 75Q polyglutamine aggregation reporter
[23] = rescue of polyQ-huntingtin neuronal dysfunction in worms, whole organism, C. elegans mechanosensory neurons, N-terminal huntingtin (AID 1599); details: touch response, stronger effect = higher value
[24] = inhibitors of mitochondrial cytochrome c release, biochemical, purified mitochondria (AID 1603); details: stronger effect = lower value;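 note: mouse liver mitochondria challenged with calcium chloride; signal normalized to the plate average as 100%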
[25] = inhibitors of polyQ protein aggregation (AID 1604); details: polyglutamine-induced protein aggregation inhibition assay; stronger effect = higher value; tested at 2.5 µM
[26] = enhancers of glutamate uptake in motor neurons, MN-1 cell line (AID 1612); details: MN-1 motor neuron cells, stronger effect = higher value;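 note: tested at 1 µM final; 0% = mean of DMSO vehicle wells on each plate; positive means more glutamate uptake than control and negative means less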
[27] = reducers of polyQ inclusions in PC12 cells, cell-based, NGF-treated PC12, GFPQ80 (AID 1614); details: PC12 NGF-treated GFP-polyQ80 inclusion reduction;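 note: lower means fewer inclusions and 0 means no inclusions at all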
[28] = suppressors of polyglutamine aggregation in yeast, 75Q-TubH (AID 1616); details: S. cerevisiae 75Q-TubH polyglutamine aggregation suppression; stronger effect = higher value
[29] = hESC survival regulators, cell-based (AID 493140); details: human embryonic stem cell survival screen; stronger effect = higher value;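 note: cells exposed to compounds for four days before counting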
[30] = liver-stage malaria parasite growth inhibition, primary screen, cell-based, HepG2, luciferase luminescence, HepG2 viability (AID 624349; in the data active = parasite load remaining mostly below about 12%, no sharp cut-off; inactive = mostly above about 10%;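 note: 100% = mean of DMSO negative control wells on the same plate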); details: P. berghei liver stage in HepG2, luciferase luminescence, concentration not given here; parasite load remaining: stronger effect = lower value; viability: measured here: HepG2 viability without parasites
[31] = survival rescue of mitochondrial mutant cells in low glucose, primary screen, MELAS cybrids, Rieske KO mouse fibroblasts, CellTiter-Glo (AID 1508586;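 active = mean z-score across replicates of 1.96 or higher in either the MELAS or the Rieske mutant cell line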;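 note: z relative to plate mean and SD of compound and empty wells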)
[32] = target: Mitogen-activated protein kinase 7 (Homo sapiens) (UniProt Q13164); assay: ERK5 transactivation activators in reporter cells, primary screen, cell-based, HTS (AID 1508626;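 active = luciferase signal above three times the same-plate solvent-only control wells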;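 note: luciferase driven by Gal4-ERK5 fusion binding five Gal4 sites before minimal TATA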); details: HeLa Gal4-ERK5 transactivation, 18 h, at 5 µM, stronger effect = higher value
[33] = stronger effect = lower value, cell number ratio, induced over uninduced
[34] = measured here: relative caspase fold change +Dox/-Dox
[35] = measured here: total cells with miR-34 induction, stronger effect = lower value
[36] = measured here: total cells without miR-34 induction
[37] = MELAS cybrid survival, CellTiter-Glo 48 h, stronger effect = higher value
[38] = Rieske KO mouse fibroblast survival, CellTiter-Glo 72 h

Sequence of Mitogen-activated protein kinase 7 (Homo sapiens) (Q13164 whole entry, looked up, the tested form may be a part): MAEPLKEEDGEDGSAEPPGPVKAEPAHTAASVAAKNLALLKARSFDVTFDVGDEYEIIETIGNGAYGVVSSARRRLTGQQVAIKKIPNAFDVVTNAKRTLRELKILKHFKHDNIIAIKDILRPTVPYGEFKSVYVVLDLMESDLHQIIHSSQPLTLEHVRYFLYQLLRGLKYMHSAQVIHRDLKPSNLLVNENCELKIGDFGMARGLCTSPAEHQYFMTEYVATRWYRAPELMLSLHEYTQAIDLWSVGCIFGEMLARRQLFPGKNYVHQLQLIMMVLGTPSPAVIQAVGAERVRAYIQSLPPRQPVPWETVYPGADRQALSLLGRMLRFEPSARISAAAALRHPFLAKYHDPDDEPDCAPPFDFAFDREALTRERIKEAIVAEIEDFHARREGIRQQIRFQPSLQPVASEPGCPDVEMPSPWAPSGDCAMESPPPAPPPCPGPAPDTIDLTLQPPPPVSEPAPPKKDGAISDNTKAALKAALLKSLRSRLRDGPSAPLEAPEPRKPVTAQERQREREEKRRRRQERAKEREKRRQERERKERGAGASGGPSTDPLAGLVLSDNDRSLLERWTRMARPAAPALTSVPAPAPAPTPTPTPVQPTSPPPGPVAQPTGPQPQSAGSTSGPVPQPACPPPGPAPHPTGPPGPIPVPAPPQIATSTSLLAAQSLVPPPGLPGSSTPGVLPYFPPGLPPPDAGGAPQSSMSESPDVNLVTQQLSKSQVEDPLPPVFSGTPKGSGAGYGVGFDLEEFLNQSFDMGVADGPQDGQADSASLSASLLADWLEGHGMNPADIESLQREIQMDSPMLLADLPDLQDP
Sequence of ATP-dependent translocase ABCB1 (Homo sapiens) (P08183 whole entry, looked up): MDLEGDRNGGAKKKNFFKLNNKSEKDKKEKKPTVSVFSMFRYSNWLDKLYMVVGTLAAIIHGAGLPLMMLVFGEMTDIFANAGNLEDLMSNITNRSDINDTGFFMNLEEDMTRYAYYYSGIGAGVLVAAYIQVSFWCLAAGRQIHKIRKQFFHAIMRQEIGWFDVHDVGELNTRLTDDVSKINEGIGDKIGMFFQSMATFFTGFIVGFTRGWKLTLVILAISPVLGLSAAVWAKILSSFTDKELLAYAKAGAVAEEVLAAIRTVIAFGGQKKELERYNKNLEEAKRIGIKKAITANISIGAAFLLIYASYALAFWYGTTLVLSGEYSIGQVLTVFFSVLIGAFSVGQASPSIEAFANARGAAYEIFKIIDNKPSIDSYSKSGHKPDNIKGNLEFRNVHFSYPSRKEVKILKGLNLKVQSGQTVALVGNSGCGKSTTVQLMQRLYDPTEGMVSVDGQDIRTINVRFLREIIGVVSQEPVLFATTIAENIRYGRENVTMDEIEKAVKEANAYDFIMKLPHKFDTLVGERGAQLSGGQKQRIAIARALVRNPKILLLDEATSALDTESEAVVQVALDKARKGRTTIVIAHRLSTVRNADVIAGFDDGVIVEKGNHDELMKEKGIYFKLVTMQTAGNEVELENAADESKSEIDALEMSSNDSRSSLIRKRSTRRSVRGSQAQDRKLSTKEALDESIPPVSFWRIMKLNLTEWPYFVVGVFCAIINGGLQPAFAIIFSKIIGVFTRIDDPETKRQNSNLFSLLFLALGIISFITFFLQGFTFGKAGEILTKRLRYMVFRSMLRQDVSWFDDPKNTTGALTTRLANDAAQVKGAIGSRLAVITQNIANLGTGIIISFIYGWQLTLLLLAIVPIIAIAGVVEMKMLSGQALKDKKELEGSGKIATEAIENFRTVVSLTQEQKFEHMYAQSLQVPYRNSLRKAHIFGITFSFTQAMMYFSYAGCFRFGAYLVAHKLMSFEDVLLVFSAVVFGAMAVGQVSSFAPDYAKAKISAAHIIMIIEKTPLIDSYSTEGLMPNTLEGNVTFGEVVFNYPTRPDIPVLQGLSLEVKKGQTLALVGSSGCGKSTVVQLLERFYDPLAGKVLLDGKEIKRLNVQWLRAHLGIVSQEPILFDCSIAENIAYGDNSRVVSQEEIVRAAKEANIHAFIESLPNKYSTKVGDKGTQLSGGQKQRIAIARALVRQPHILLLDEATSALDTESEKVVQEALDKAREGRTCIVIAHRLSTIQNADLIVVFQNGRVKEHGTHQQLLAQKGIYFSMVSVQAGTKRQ

CN(C)CCN(C)CCc1ccc(Cl)c(Cl)c1
remaining activity [1]: 102% (inactive)
outcome [2]: inactive
outcome [3]: inactive
outcome [4]: inactive
outcome [5]: inactive
outcome [6]: inactive
outcome [7]: inactive
outcome [8]: inactive
fold change [9, 33]: 0.927 (inactive)
fold change [9, 34]: 0.848
cell count [9, 35]: 8600
cell count [9, 36]: 9270
SSMD [10]: 1.43
cell count [10]: 7160
plate-normalised HSF1 focus index [10]: 1.09 (inactive)
z-score [11]: -0.285 (inactive)

C(=C\c1ccccc1)/CN1CCN(CCOC(c2ccccc2)c2ccccc2)CC1
remaining activity [1]: 119% (inactive)
fold change [9, 33]: 0.938 (inactive)
fold change [9, 34]: 0.604
cell count [9, 35]: 5420
cell count [9, 36]: 5780
z-score [11]: -1.21 (inactive)

C[C@H]1CCC/C=C/C2C[C@H](O)C[C@H]2[C@H](O)/C=C/C(=O)O1 (stereo partly drawn)
remaining activity [1]: 129% (inactive)
AC50 [2]: 66.1 nM (active)
outcome [12]: inactive
outcome [3]: inactive
outcome [4]: inactive
AC50 [5]: 235 nM (active)
AC50 [6]: 263 nM (active)
outcome [7]: inactive
AC50 [13]: 235 nM (active)
IC50 [8]: 209 nM (active)
fold change ([9]; stronger effect = lower value): 1.05 (inactive) and 1.09 (inactive)
fold change [9, 34]: 1.17 and 1.67
cell count [9, 35]: 2000 and 1470
cell count [9, 36]: 1910 and 1340
fold fluorescence [14]: 10.7 [at 178.3 µM] (inactive)
z-score [11]: -0.56 (inactive)

C[C@H](N)Cn1ccc2cc(F)c(Cl)cc21
remaining activity [1]: 103% (inactive)
fold change [9, 33]: 0.874 (inactive)
fold change [9, 34]: 1.05
cell count [9, 35]: 7990
cell count [9, 36]: 9140
z-score [11]: -0.575 (inactive)

CC(C)(c1ccc(OCC2CO2)cc1)c1ccc(OCC2CO2)cc1 (stereo not drawn)
remaining activity [1]: 110% (inactive)
fold change ([9]; stronger effect = lower value): 0.903 (inactive) and 0.927 (inactive) and 0.945 (inactive)
fold change [9, 34]: 1.23 and 0.827 and 0.981
cell count [9, 35]: 5020 and 5510 and 8910
cell count [9, 36]: 5560 and 5950 and 9430
fold fluorescence [14]: 8.02 [at 146.9 µM] (inactive)
z-score [11]: -0.925 (inactive)

CN1C2CCC1CC(OC(=O)c1cc(Cl)cc(Cl)c1)C2 (stereo not drawn)
period change [15]: -0.075 h (inactive)
inhibition [16]: -7% (inactive)
fluorescence ratio (interference) [17]: 0.9 (inactive)
remaining activity [1]: 82.7% (inactive)
fold change ([9]; stronger effect = lower value): 1.08 (inactive) and 0.937 (inactive)
fold change [9, 34]: 1.35 and 0.719
cell count [9, 35]: 8680 and 8550
cell count [9, 36]: 8070 and 9130
outcome [18]: inactive
z-score [11]: -0.22 (inactive) and 0.04 (inactive)

C=CCN1CC[C@]23c4c5ccc(O)c4O[C@H]2/C(=N/NC(=O)c2ccccc2)CC[C@@]3(O)[C@H]1C5
period change [15]: 0.215 h (inactive)
remaining activity [1]: 115% (inactive)
remaining activity [19]: 116% (inactive)
fold change ([9]; stronger effect = lower value): 0.994 (inactive)
fold change [9, 34]: 0.667
cell count [9, 35]: 9120
cell count [9, 36]: 9170
z-score [11]: -0.33 (inactive)

CN1CCc2cc3c(cc2[C@H]1[C@@H]1OC(=O)c2c1ccc1c2OCO1)OCO3
fluorescence slope change [20]: 0.5% (inactive)
inhibition [21]: -6.49%
score [22]: 1.32
rescue above control [23]: 3.46
cytochrome c release ratio [24]: 0.82
inhibition of aggregation [25]: 59.1%
glutamate uptake change [26]: 4.35%
inclusion score [27]: 1.5
aggregation suppression score [28]: 0.931
period change [15]: 0.03 h (inactive)
survival [29]: 5.92 (inactive)
parasite load remaining [30]: 65% (inactive) and 87.6% (inactive)
viability [30]: 109% and 77.4%
remaining activity [1]: 114% (inactive)
fold change ([9]; stronger effect = lower value): 0.865 (inactive) and 0.821 (inactive) and 0.983 (inactive)
fold change [9, 34]: 1.2 and 0.761 and 1.26
cell count [9, 35]: 9130 and 8360 and 9120
cell count [9, 36]: 10600 and 10200 and 9280
z-score [31, 37]: -0.206 (inactive)
z-score [31, 38]: -0.158
luciferase signal [32]: 44 AU (inactive)
z-score [11]: 0.335 (inactive)

CCN1C[C@]2(COC(=O)c3ccccc3N3C(=O)C[C@H](C)C3=O)CC[C@H](OC)[C@]34C2[C@H](OC)[C@](O)([C@H]13)[C@@]1(O)C[C@H](OC)[C@H]2C[C@@H]4[C@@H]1[C@H]2OC
remaining activity [1]: 128% (inactive)
fold change [9, 33]: 0.94 (inactive)
fold change [9, 34]: 0.834
cell count [9, 35]: 8220
cell count [9, 36]: 8740
z-score [11]: -0.21 (inactive)

CC(C(=O)OC1CC2CCC(C1)N2C)c1ccc(Br)cc1 (stereo not drawn)
remaining activity [1]: 87.5% (inactive)
fold change [9, 33]: 0.964 (inactive)
fold change [9, 34]: 0.964
cell count [9, 35]: 8760
cell count [9, 36]: 9090
z-score [11]: -0.795 (inactive)

Cc1o[nH]c(=O)c1CC(N)C(=O)O (stereo not drawn)
period change [15]: -0.03 h (inactive)
inhibition [16]: -4% (inactive)
fluorescence ratio (interference) [17]: 0.9 (inactive)
remaining activity [1]: 111% (inactive) and 121% (inactive)
fold change [9, 33]: 0.968 (inactive) and 0.976 (inactive) and 0.969 (inactive)
fold change [9, 34]: 1.08 and 0.707 and 0.956
cell count [9, 35]: 10200 and 8490 and 9480
cell count [9, 36]: 10500 and 8700 and 9780
outcome [18]: inactive
z-score [11]: 0.295 (inactive) and -0.475 (inactive) and -0.075 (inactive)

Cc1cc(SCc2sc(-c3ccc(C(F)(F)F)c(F)c3)nc2C)ccc1OCC(=O)O
remaining activity [1]: 88.1% (inactive)
outcome [2]: inactive
outcome [12]: inactive
outcome [4]: inactive
outcome [5]: inactive
outcome [6]: inactive
outcome [7]: inactive
outcome [8]: inactive
fold change [9, 33]: 0.896 (inactive) and 0.953 (inactive) and 0.869 (inactive)
fold change [9, 34]: 0.54 and 0.363 and 1.57
cell count [9, 35]: 5150 and 8510 and 7240
cell count [9, 36]: 5740 and 8930 and 8330
z-score [31, 37]: -0.492 (inactive)
z-score [31, 38]: -2.16
z-score [11]: 1.59 (inactive)
